Test results reported in PubChem BioAssay (NCI).
The panel holds about 83,000 compounds, 20% with a hit somewhere; the sample as a whole holds those more often.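 48-hour exposure, single concentration, 96-well plates; percent growth endpoint where 0 means no net growth. Active: below 10.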 The source made the active and inactive calls.

Key:
Assay in all cases: NCI-60 one-dose screen, 48 h (100 = growth as untreated, 0 = no growth, -100 = all killed)
Details in all cases: 10 µM unless noted
[1] = tested on: HCT-15 colon
[2] = tested on: HT29 colon
[3] = tested on: SNB-75 CNS
[4] = tested on: SNB-19 CNS
[5] = tested on: U251 CNS
[6] = tested on: PC-3 prostate
[7] = tested on: SK-MEL-5 melanoma
[8] = tested on: UACC-62 melanoma
[9] = tested on: LOX IMVI melanoma
[10] = tested on: SK-MEL-28 melanoma
[11] = tested on: SK-MEL-2 melanoma
[12] = tested on: EKVX NSCLC
[13] = tested on: SN12C renal
[14] = tested on: UO-31 renal
[15] = tested on: TK-10 renal
[16] = tested on: ACHN renal
[17] = tested on: CAKI-1 renal
[18] = tested on: A498 renal
[19] = tested on: CCRF-CEM leukemia
[20] = tested on: MOLT-4 leukemia

Measured: growth

Cc1cc2c(O)c(-c3cccc(Cl)c3)c3sc(=O)oc3c2cc1C
active: [18] 9.01%
inactive: [1] 43.2% | [2] 111% | [3] 36.1% | [4] 45.4% | [5] 21.9% | [6] 60.9% | [7] 18.9% | [8] 27% | [9] 45.1% | [10] 52.2% | [11] 37.8% | [12] 93.9% | [13] 36.7% | [14] 54.2% | [15] 122% | [16] 44.5% | [17] 40.5% | [19] 44.8% | [20] 45.8%

CCOC(=O)Cn1c(O)c(N=Nc2ccc(S(N)(=O)=O)cc2)c2cc(Br)ccc21
inactive: [1] 85.4% | [2] 63.7% | [3] 78% | [4] 91.4% | [5] 86.2% | [6] 70.8% | [7] 88.3% | [8] 83.3% | [9] 86% | [10] 85.2% | [11] 88.8% | [12] 83.3% | [13] 88.2% | [14] 87.5% | [15] 86.4% | [16] 84.8% | [17] 86.4% | [18] 91.4% | [19] 53.4% | [20] 77%

N#CC1=C(N)Oc2c(sc3c(F)cccc23)C1c1ccc(F)cc1 (stereo not given)
inactive: [1] 26% | [4] 27.3% | [5] 22.2% | [6] 28.7% | [7] 22.3% | [8] 29.2% | [9] 32.2% | [10] 64% | [12] 47.3% | [13] 42.4% | [14] 41.9% | [15] 35.8% | [16] 46.6% | [17] 29.1% | [18] 23.2% | [19] 19.8% | [20] 18.4%
active: [2] 6.86% | [3] 6.01% | [11] -4.03%

CCCCCC(=O)OCC(=O)O[C@@H]1C[C@]2(C(C)C)O[C@@]1(C)[C@@H]1CC[C@@H](C)[C@H]1[C@@H]2OC(=O)/C=C/c1ccccc1
inactive: [1] 68.8% | [2] 56.1% | [3] 89% | [4] 87% | [5] 65.9% | [6] 55.5% | [7] 95.7% | [8] 62.1% | [9] 68.6% | [10] 101% | [11] 94% | [12] 73.8% | [13] 19.7% | [15] 134% | [19] 59.7% | [20] 72.1%
active: [14] -80.3% | [16] -24.2% | [17] -4.76% | [18] -88.6%

O=[N+]([O-])/C(=C/C=C/c1ccccc1)c1ccccc1
inactive: [1] 10.8% | [2] 26.9% | [3] 57.3% | [4] 85.9% | [5] 37.2% | [6] 43.6% | [7] 82.4% | [8] 70.5% | [10] 12.6% | [11] 86.5% | [12] 92.7% | [13] 66.5% | [15] 91.1% | [16] 10.6% | [17] 51.2% | [18] 50.4% | [19] 36.5% | [20] 34.4%
active: [9] -0.767% | [14] -44.4%

CN(C)CCCC1(c2ccc(F)cc2)OCc2cc(-c3cncc4ccccc34)ccc21 (stereo not given)
active: [5] 3.14% | [7] -88.8% | [10] -65%
inactive: [1] 38.3% | [2] 13.5% | [3] 41.6% | [4] 54% | [6] 44.9% | [8] 11.5% | [9] 19.3% | [11] 58.7% | [12] 76.2% | [13] 43.1% | [14] 29.9% | [15] 83.1% | [16] 36.9% | [17] 28.2% | [18] 34.1% | [19] 26.9% | [20] 14.6%

CCOC(=O)c1c(NC(=O)c2ccc(C(C)C)cc2)sc2c(CN(C)C)c(O)ccc12
active: [1] -49.2% | [5] 6.18% | [9] -83.3% | [10] -14.9% | [19] 8.75% | [20] -21%
inactive: [2] 27% | [3] 98.5% | [4] 57.8% | [6] 96.1% | [7] 80.7% | [8] 53.8% | [11] 88.3% | [12] 97.1% | [13] 82% | [14] 70.5% | [15] 107% | [16] 37.8% | [17] 75.7% | [18] 41.5%

CC(C)=NNc1ccccn1
inactive: [1] 27.9% | [2] 27.4% | [3] 79.2% | [4] 62.3% | [5] 39.6% | [6] 47.1% | [7] 69.7% | [8] 56.6% | [9] 29.7% | [10] 57.1% | [11] 83.2% | [12] 18.8% | [13] 45.4% | [14] 29.5% | [15] 39% | [16] 27.9% | [17] 29.1% | [18] 78.1% | [19] 26.8% | [20] 25.4%

CCOC(=O)C#Cc1c(C(=O)OCC)nnn1[C@@H]1O[C@H](CO)[C@H]2OC3(CCCCC3)O[C@H]21
inactive: [3] 73.1% | [4] 96% | [5] 104% | [6] 86.7% | [7] 96.2% | [8] 91.6% | [9] 20.1% | [10] 101% | [11] 106% | [12] 105% | [13] 75.6% | [18] 110% | [20] 22.3%
active: [1] -38.8% | [2] 7.93% | [14] 5.58% | [15] -3.79% | [16] -53% | [17] -99.7% | [19] 6.89%

CCOC(=O)/C=C1\S/C(=N\Nc2cc(=O)[nH]c3ccc(Cl)cc23)N(c2ccccc2)C1=O
inactive: [1] 74.5% | [2] 102% | [3] 87.5% | [4] 90.6% | [5] 89.9% | [6] 85.4% | [7] 98.9% | [8] 89.4% | [9] 84.4% | [10] 101% | [11] 105% | [12] 100% | [13] 93.1% | [14] 75.2% | [15] 107% | [16] 91.6% | [17] 83.3% | [18] 115% | [20] 21%
active: [19] 3.19%

CC(O)c1cnc(/C=C2\SC(=S)N(Cc3ccccc3)C2=O)s1 (stereo not given)
active: [2] -8.15% | [15] -18.5%
inactive: [1] 83.6% | [3] 85.2% | [4] 97.9% | [5] 54.9% | [6] 34% | [7] 88.8% | [8] 90.3% | [9] 41.2% | [10] 89.3% | [11] 69.1% | [12] 98.1% | [13] 95.5% | [14] 93.5% | [16] 88.2% | [17] 87.8% | [18] 104% | [19] 18.8% | [20] 58.1%

COc1ccc2nc(NC(=O)CSc3nnc4n3S(=O)(=O)c3ccccc3N4C)sc2c1
active: [14] -72.5% | [19] 4.33%
inactive: [1] 101% | [2] 114% | [3] 93.5% | [4] 112% | [5] 102% | [6] 94.7% | [7] 95.1% | [8] 87.3% | [9] 92% | [10] 117% | [11] 50.6% | [12] 106% | [13] 99.5% | [15] 140% | [16] 100% | [17] 98.3% | [18] 121% | [20] 71.5%

CC1(C)c2[nH]c3ccccc3c2C[C@]2(C)[C@H]3CC=C4[C@@H]5C[C@@](C)(C(N)=O)CC[C@]5(C)CC[C@@]4(C)[C@]3(C)CC[C@@H]12
inactive: [1] 50.9% | [2] 62.7% | [3] 101% | [4] 62.2% | [5] 69.2% | [6] 50.6% | [7] 19.8% | [8] 59.2% | [9] 56.8% | [10] 77.4% | [11] 80.3% | [12] 31.9% | [13] 61.8% | [14] 47.3% | [15] 84.2% | [16] 45.7% | [17] 57.7% | [18] 67.9% | [19] 54.7% | [20] 51.2%

CCCCC[C@@H]1Cc2cc(O)c(C(=O)O)c3c2[C@H](C[C@]2(OC[C@@H](CC(=O)[C@@](C)(CC)C(=O)OC)[C@@H]2C)O3)O1
inactive: [1] 91.6% | [2] 116% | [3] 96.9% | [4] 94.3% | [5] 103% | [6] 106% | [7] 108% | [8] 88.9% | [9] 103% | [10] 118% | [11] 101% | [12] 113% | [13] 92.4% | [14] 99.6% | [15] 109% | [16] 97.5% | [17] 99.9% | [18] 122% | [19] 116% | [20] 90.2%
